Assay results taken from PubChem BioAssay AID1159580 (chemical genetic matrix, 2015).
Out of some 5,500 compounds screened, about 2,000 (36%) were called active. Not shown: some 18% with an inconclusive outcome. No stated cut-off is given here; in the data, active means normalized growth mostly below about 0.91 (no sharp cut-off); inconclusive means no clear call, values can overlap the other calls; inactive means mostly above about 0.92. This is one part of the list.

Assay: chemical genetic growth profiling, strain panel (AID 1159580);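 further: tested at 20 µM; growth read once vehicle control cultures reached saturation at 30 °C; 1 = growth at the plate median or of vehicle wells; lower values mean less growth of the strain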
Details: S. cerevisiae deletion strains, growth OD

Measured: normalized growth

CC(=O)Oc1ccc(Cl)c2cccnc12
active: locus YAL013W, strain DEP1, hits give low values 0.0553 | locus YAL021C, strain ccr4, hits give low values 0.069 | locus YAL026C, strain drs2, hits give low values 0.0608 | locus YAL030W, strain snc1, hits give low values 0.0564 | locus YBL061C, strain skt5, hits give low values 0.0591 | locus YBR009C, strain hhf1, hits give low values 0.0605 | locus YBR021W, strain FUR4, hits give low values 0.0898 | locus YBR023C, strain chs3, hits give low values 0.0596 | locus YBR171W, strain sec66, hits give low values 0.0822 | locus YBR229C, strain ROT2, hits give low values 0.0477 | locus YBR231C, strain swc5, hits give low values 0.0648 | locus YBR279W, strain paf1, hits give low values 0.0603 | locus YCL011C, strain gbp2, hits give low values 0.0571 | locus YCL016C, strain dcc1, hits give low values 0.0644 | locus YCL029C, strain bik1, hits give low values 0.0625 | locus YCL069W, strain vba3, hits give low values 0.0622 | locus YCR088W, strain abp1, hits give low values 0.0643 | locus YDL005C, strain med2, hits give low values 0.0757 | locus YDL035C, strain GPR1, hits give low values 0.0496 | locus YDL040C, strain nat1, hits give low values 0.0609 | locus YDL074C, strain BRE1, hits give low values 0.0748 | locus YDL101C, strain DUN1, hits give low values 0.0607 | locus YDL134C, strain PPH21, hits give low values 0.0511 | locus YDL185W, strain tfp1, hits give low values 0.0604 | locus YDL192W, strain arf1, hits give low values 0.0619 | locus YDR001C, strain nth1, hits give low values 0.064 | locus YDR069C, strain doa4, hits give low values 0.0614 | locus YDR101C, strain arx1, hits give low values 0.0604 | locus YDR137W, strain rgp1, hits give low values 0.0888 | locus YDR150W, strain NUM1, hits give low values 0.0581 | locus YDR159W, strain sac3, hits give low values 0.0841 | locus YDR162C, strain NBP2, hits give low values 0.0464 | locus YDR195W, strain ref2 0.118 | locus YDR297W, strain sur2, hits give low values 0.0582 | locus YDR318W, strain mcm21, hits give low values 0.064 | locus YDR334W, strain swr1, hits give low values 0.0646 | locus YDR335W, strain msn5, hits give low values 0.0695 | locus YDR388W, hits give low values 0.0563 | locus YDR392W, strain spt3, hits give low values 0.0734 | locus YDR502C, strain sam2, hits give low values 0.0661 | locus YEL003W, strain gim4, hits give low values 0.0532 | locus YEL037C, strain rad23, hits give low values 0.0595 | locus YEL061C, strain CIN8 (second series), hits give low values 0.0644 | locus YEL061C, strain CIN8, hits give low values 0.0486 | locus YER015W, strain faa2, hits give low values 0.0637 | locus YER016W, strain bim1, hits give low values 0.0578 | locus YER110C, hits give low values 0.0806 | locus YER111C, strain swi4, hits give low values 0.076 | locus YER155C, strain BEM2 (second series), hits give low values 0.094 | locus YER155C, strain BEM2, hits give low values 0.0723 | locus YER167W, strain BCK2, hits give low values 0.0497 | locus YFR010W, strain ubp6, hits give low values 0.0687 | locus YGL078C, strain dbp3, hits give low values 0.0682 | locus YGL086W, strain mad1, hits give low values 0.0595 | locus YGL167C, strain pmr1, hits give low values 0.0737 | locus YGL173C, strain kem1, hits give low values 0.0684 | locus YGL227W, strain vid30, hits give low values 0.0677 | locus YGL240W, strain doc1, hits give low values 0.0722 | locus YGL248W, strain PDE1, hits give low values 0.046 | locus YGL253W, strain hxk2, hits give low values 0.0586 | locus YGR078C, strain PAC10, hits give low values 0.0495 | locus YGR135W, strain pre9, hits give low values 0.0649 | locus YGR252W, strain gcn5, hits give low values 0.186 | locus YHR013C, strain ard1, hits give low values 0.104 | locus YHR027C, strain rpn1, hits give low values 0.0596 | locus YHR030C, strain SLT2, hits give low values 0.0501 | locus YHR079C, strain IRE1 (second series), hits give low values 0.0563 | locus YHR094C, strain hxt1, hits give low values 0.0602 | locus YHR129C, strain ARP1, hits give low values 0.056 | locus YHR142W, strain chs7, hits give low values 0.0762 | locus YHR200W, strain rpn10, hits give low values 0.0647 | locus YIL066C, strain RNR3, hits give low values 0.0516 | locus YIL073C, strain SPO22, hits give low values 0.118 | locus YIL125W, strain kgd1, hits give low values 0.0601 | locus YIR030C, strain dcg1, hits give low values 0.0565 | locus YJL092W, strain hpr5, hits give low values 0.0615 | locus YJL095W, strain BCK1 (second series), hits give low values 0.0566 | locus YJL095W, strain BCK1, hits give low values 0.0546 | locus YJL115W, strain asf1, hits give low values 0.0797 | locus YJL129C, strain trk1, hits give low values 0.0818 | locus YJL134W, strain LCB3, hits give low values 0.0495 | locus YJL154C, strain vps35, hits give low values 0.0615 | locus YJL164C, strain tpk1, hits give low values 0.0597 | locus YJL166W, strain qcr8, hits give low values 0.0614 | locus YJL168C, strain set2, hits give low values 0.062 | locus YJL187C, strain SWE1 (second series), hits give low values 0.0475
